Test results reported in PubChem BioAssay (Tox21).
Inconclusive results are not listed. A call without a number means that no potency is given here. A number with no mark means an inactive call. Activity calls are given as the source filed them. Calls come from the whole dose curve; as a rule, active = well fitted cell-killing curve with a large enough effect in the repeat runs; inconclusive = weak or mixed curves, or effect the other way; inactive = flat fitted curve, though single readings scatter.

Legend:
[1] = cAMP Responsive Elements (CRE) small molecule antagonists, cell-based qHTS assay: qHTS cell viability counter screen (AID 2060913); note: nearly all actives have a fitted effect of over 40% in size
Outline: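 Cytotoxicity counter screen multiplexed with the CRE-bla antagonist read: HEK293T cells in DMEM with dialyzed FBS and 25 mM HEPES were treated 3 hrs under 0.25 uM final NKH477, then viability measured by CellTiter-Glo luminescence.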

[2] = cAMP Responsive Elements (CRE) small molecule agonists, cell-based qHTS assay: qHTS cell viability counter screen (AID 2060914);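 note: viability read after 3 h of compound exposure; nearly all actives have a fitted effect of over 50% in size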
Outline: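 CRE-bla HEK 293T cells, plated 18 h at 37 °C, were exposed to compounds for 3 h at 37 °C/5% CO2. Viability was then measured in the same wells by CellTiter-Glo luminescence after 30 min at room temperature.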

Row | SMILES | Potency [1] | Potency [2] | viability change, negative = cytotoxic [1] | activity change, negative = cytotoxicity [2]
1 | COc1cc2nc(N3CCN(C(=O)C4CCCO4)CC3)nc(N)c2cc1OC (centres undefined) | inactive | inactive | – | –
2 | CC1(C)NC(=O)N(c2ccc([N+](=O)[O-])c(C(F)(F)F)c2)C1=O | inactive | inactive | – | –
3 | O=C1OC(=O)c2cccc3cccc1c23 | inactive | inactive | – | –
4 | Cc1c(C(=O)c2c[nH]n(C)c2=O)ccc(S(C)(=O)=O)c1C1=NOCC1 | inactive | inactive | – | –
5 | N#Cc1c(F)cccc1F | inactive | inactive | – | –
6 | CC(=O)/C(C)=C/C1C(C)=CCCC1(C)C (centres undefined) | inactive | inactive | – | –
7 | CC(=O)CC(c1ccccc1)c1c(O)c2ccccc2oc1=O (centres undefined) | inactive | inactive | – | –
8 | C#Cc1ccc(-c2ccccc2F)cc1 | inactive | inactive | – | –
9 | O=C(O)Cc1ccccc1Oc1ccc(Cl)cc1Cl | inactive | inactive | – | –
10 | O=C(O)COCC(=O)O | inactive | inactive | – | –
11 | CC1(C)O[C@@H]2C[C@H]3[C@@H]4C[C@H](F)C5=CC(=O)CC[C@]5(C)[C@H]4[C@@H](O)C[C@]3(C)[C@]2(C(=O)CO)O1 | inactive | inactive | – | –
12 | CCCCNc1cc(C(=O)O)cc(S(N)(=O)=O)c1Oc1ccccc1 | inactive | inactive | – | –
13 | OCc1ccccc1O | inactive | inactive | – | –
14 | COCCc1ccc(OCC2CO2)cc1 (centres undefined) | inactive | inactive | – | –
15 | Cc1ncc([N+](=O)[O-])n1CC(O)CCl (centres undefined) | inactive | inactive | – | –
16 | O=C(CCCCCCC(=O)Nc1ccccc1)NO | inactive | inactive | – | –
17 | CC(C)(O)CCc1ccccc1 | inactive | inactive | – | –
18 | O=C(O)c1ccc(CO)o1 | inactive | inactive | – | –
19 | NCCNCCNCCN | inactive | inactive | – | –
20 | Cc1cc(O)c2c(O)c3c(O)cccc3cc2c1 | inactive | inactive | – | –
21 | Clc1ccc(Nc2nnc(Cc3ccncc3)c3ccccc23)cc1 | inactive | inactive | – | –
22 | COc1cnc(NS(=O)(=O)c2ccc(N)cc2)nc1 | inactive | inactive | – | –
23 | CC(=O)O[C@@H]1C[C@@H]2CC[C@@]1(C)C2(C)C | inactive | inactive | – | –
24 | CCOB(OCC)OCC | inactive | inactive | – | –
25 | CCCOC(=O)C(C)O (centres undefined) | inactive | inactive | – | –
26 | C/C(C=O)=C\c1ccccc1 | inactive | inactive | – | –

Row | SMILES | Potency [1] | Potency [2] | viability change, negative = cytotoxic [1] | activity change, negative = cytotoxicity [2]
27 | c1ccc(SCCSc2ccccc2)cc1 | inactive | inactive | – | –
28 | OCC#CCO | inactive | inactive | – | –
29 | CC(C)C(=O)OC(=O)C(C)C | inactive | inactive | – | –
30 | O=C1c2ccccc2C(=O)C1c1nc2ccccc2c(Br)c1O | inactive | inactive | – | –
31 | ClC(Cl)(Br)Br | inactive | inactive | – | –
32 | NCC[C@H](O)C(=O)N[C@@H]1C[C@H](N)[C@@H](O[C@H]2O[C@H](CN)[C@@H](O)[C@H](O)[C@H]2O)[C@H](O)[C@H]1O[C@H]1O[C@H](CO)[C@@H](O)[C@H](N)[C@H]1O | – | – | 0.2% [at 0.349 µM] | -8.14% [at 0.349 µM]
33 | CCCCCCCC/C=C\CCCCCCCCN | inactive | inactive | – | –
34 | CC(CN)CC(C)(C)CCN (centres undefined) | inactive | inactive | – | –
35 | COC(OC)C(C)c1ccccc1 (centres undefined) | inactive | inactive | – | –
36 | CCCCCCCCSCCO | inactive | inactive | – | –
37 | CC(C)=CCC/C(C)=C/CC/C(C)=C/C(=O)OCC(=O)[C@@]1(O)CC[C@H]2[C@@H]3CCC4=CC(=O)C=C[C@]4(C)[C@H]3[C@@H](O)C[C@@]21C | inactive | inactive | – | –
38 | CCCCC=O | inactive | inactive | – | –
39 | CC(O)COc1ccccc1 (centres undefined) | inactive | inactive | – | –
40 | CC(=O)Nc1ccc(C)cc1 | inactive | inactive | – | –
41 | NCCC(O)(P(=O)(O)O)P(=O)(O)O | inactive | inactive | – | –
42 | C=CC(C)=CCC=C(C)C | inactive | inactive | – | –
43 | Oc1cc2ccccc2cc1O | inactive | inactive | – | –
44 | CCCC(C)C(O)CC (centres undefined) | inactive | inactive | – | –
45 | Cc1cc2c(s1)Nc1ccccc1N=C2N1CCN(C)CC1 | inactive | inactive | – | –
46 | COc1cc2c(cc1OC)CN(C(=O)[C@H](C)N[C@@H](CCc1ccccc1)C(=O)O)[C@H](C(=O)O)C2 | inactive | inactive | – | –
47 | CC(C)(Oc1ccc(Cl)cc1)C(=O)OCCCOC(=O)C(C)(C)Oc1ccc(Cl)cc1 | inactive | inactive | – | –
48 | CC(=O)Nc1ccc2c(c1)Cc1cc(NC(C)=O)ccc1-2 | inactive | inactive | – | –
49 | C=CC(=O)NC(C)(C)CS(=O)(=O)O | inactive | inactive | – | –
50 | CC(=O)c1ccc2c(c1)[C@H](NC(=O)c1ccc(F)cc1)[C@@H](O)C(C)(C)O2 | inactive | inactive | – | –
51 | c1cnc2c(c1)ccc1cccnc12 | inactive | inactive | – | –
52 | CC[C@H]1OC(=O)[C@H](C)[C@@H](O[C@H]2C[C@@](C)(OC)[C@@H](O)[C@H](C)O2)[C@H](C)[C@@H](O[C@@H]2O[C@H](C)C[C@H](N(C)C)[C@H]2O)[C@](C)(O)C[C@@H](C)C(=O)[C@H](C)[C@@H](O)[C@]1(C)O | inactive | inactive | – | –
